Data published in PubChem BioAssay (NCI).
Compounds without any hit were thinned out: in the full panel of roughly 83,000, 20% have a hit.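 Note: values are percent growth. 100 is the growth of untreated cells, values between 100 and 0 indicate rising inhibition; between -100 and 0 indicates cell death.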 Activity calls are given as the source filed them. How the source made its calls: active means growth percent below 10; inactive means the rest.

Key:
Experiment in all cases: NCI-60 one-dose screen, 48 h (100 = growth as untreated, 0 = no growth, -100 = all killed)
Details in all cases: 10 µM unless noted
DU-145 prostate = test system: DU-145 prostate
K-562 leukemia = test system: K-562 leukemia
MALME-3M melanoma = test system: MALME-3M melanoma
MDA-MB-231 breast = test system: MDA-MB-231 breast
RXF 393 renal = test system: RXF 393 renal
SF-268 CNS = test system: SF-268 CNS
SF-295 CNS = test system: SF-295 CNS
SF-539 CNS = test system: SF-539 CNS
UACC-257 melanoma = test system: UACC-257 melanoma
M14 melanoma = test system: M14 melanoma

Measured: growth

CC(=O)OC[C@@]1(C)C2CC[C@]3(C)C(CC=C4C5CC(C)(C)CC[C@]5(C(=O)Nc5ccc(C)cc5)CC[C@]43C)[C@@]2(C)C[C@@H](OC(C)=O)[C@@H]1OC(C)=O (stereo not given in full)
inactive: DU-145 prostate 49% | K-562 leukemia 21.6% | MALME-3M melanoma 60.6% | MDA-MB-231 breast 66.1% | RXF 393 renal 82.2% | SF-268 CNS 57.4% | SF-295 CNS 31.2% | SF-539 CNS 43.1% | UACC-257 melanoma 23.9% | M14 melanoma 51.9%

COc1ccc(-c2ccnc(SCc3cc4ccccc4[nH]c3=O)n2)cc1OC
active: MALME-3M melanoma 8.86% | MDA-MB-231 breast -51.8% | RXF 393 renal -30.4% | SF-295 CNS -78.3% | SF-539 CNS -84.7%
inactive: DU-145 prostate 36.4% | K-562 leukemia 62.9% | SF-268 CNS 23% | UACC-257 melanoma 29.5% | M14 melanoma 45.4%

O=C(O)Cn1c(O)c(/C=C2/C=c3cc4c(cc3=NC2=O)OCCO4)sc1=S
inactive: DU-145 prostate 118% | K-562 leukemia 106% | MALME-3M melanoma 100% | MDA-MB-231 breast 103% | RXF 393 renal 117% | SF-268 CNS 118% | SF-295 CNS 94.6% | SF-539 CNS 107% | UACC-257 melanoma 108% | M14 melanoma 111%

O=C(c1ccc(OCCN2CCOCC2)cc1)C1[C@H](c2ccc(Cl)cc2)[C@@H](c2ccccc2)NC12C(=O)Nc1ccc(Cl)cc12 (stereo not given in full)
active: K-562 leukemia 4.95% | RXF 393 renal 2.65%
inactive: DU-145 prostate 45.8% | MALME-3M melanoma 69.3% | MDA-MB-231 breast 28.7% | SF-268 CNS 43.8% | SF-295 CNS 27.4% | SF-539 CNS 41.5% | UACC-257 melanoma 45.4% | M14 melanoma 23.2%

O=C(c1ccc(Cl)cc1)c1ccc(OCCCN2CCN(c3ccncc3)CC2)cc1
inactive: DU-145 prostate 62.1% | MDA-MB-231 breast 17.2% | RXF 393 renal 32.8% | SF-268 CNS 73.2% | SF-295 CNS 17.6% | SF-539 CNS 16.7% | UACC-257 melanoma 42.4%
active: K-562 leukemia 1.45% | MALME-3M melanoma -54.1% | M14 melanoma -36.2%

C/C(=N\N=C\c1cc([N+](=O)[O-])ccc1Cl)c1ccc2c(c1)Nc1ccccc1S2
inactive: DU-145 prostate 84.2% | K-562 leukemia 57.1% | MALME-3M melanoma 74.2% | MDA-MB-231 breast 49.9% | RXF 393 renal 62.8% | SF-268 CNS 80.4% | SF-539 CNS 58.1% | UACC-257 melanoma 81.5% | M14 melanoma 88.2%
active: SF-295 CNS -28%

COc1ccc(/C=C/c2n(Cc3ccc4ccccc4c3)c3ccccc3[n+]2Cc2ccc3ccccc3c2)cc1
active: DU-145 prostate -93.1% | K-562 leukemia 1.11% | MALME-3M melanoma -85.7% | MDA-MB-231 breast -86.5% | RXF 393 renal -74.7% | SF-268 CNS -80.5% | SF-295 CNS -95.8% | SF-539 CNS -95.5% | UACC-257 melanoma -91.7% | M14 melanoma -88.3%

O=C(N1c2ccccc2Sc2ccccc21)n1ccc2cccnc21
inactive: DU-145 prostate 86.6% | K-562 leukemia 19.5% | MALME-3M melanoma 75.5% | MDA-MB-231 breast 69.3% | RXF 393 renal 83.7% | SF-268 CNS 80.8% | SF-295 CNS 81% | SF-539 CNS 76.6% | UACC-257 melanoma 61.1% | M14 melanoma 70.1%

C=C1CC[C@@H]2[C@]3(C)COC(c4cn[nH]c4-c4cccc(Cl)c4)O[C@@H]3CC[C@@]2(C)[C@@H]1C/C=C1/C(=O)OCC1O (stereo not given in full)
active: K-562 leukemia 5% | MALME-3M melanoma -50.7% | MDA-MB-231 breast -52.7% | RXF 393 renal -91% | SF-295 CNS -32.8% | SF-539 CNS -89.8% | UACC-257 melanoma -33.1% | M14 melanoma -73.4%
inactive: DU-145 prostate 25.5% | SF-268 CNS 34.3%

CCCSc1nc(Nc2ccc(S(N)(=O)=O)cc2)c(C#N)c(-c2ccc(Cl)cc2)n1
inactive: DU-145 prostate 58.7% | SF-268 CNS 66% | UACC-257 melanoma 54.8% | M14 melanoma 18.8%
active: K-562 leukemia 7.3% | MALME-3M melanoma -4.55% | MDA-MB-231 breast -55.6% | RXF 393 renal -43.4% | SF-295 CNS 1.43% | SF-539 CNS -4.39%

Cc1cc2nc3c4ccccc4n(CCNCCN(C)C)c3nc2cc1C
inactive: DU-145 prostate 17.2% | SF-268 CNS 42.5% | SF-295 CNS 20.2%
active: K-562 leukemia 0.435% | MALME-3M melanoma -96.6% | MDA-MB-231 breast 1.93% | RXF 393 renal -34.7% | SF-539 CNS -79.8% | UACC-257 melanoma -72.8% | M14 melanoma -79.9%

CC12CC[C@@H]3[C@]4(C)COC(c5cn[nH]c5-c5cccc(Cl)c5)O[C@@H]4CC[C@@]3(C)[C@@H]1CC(C1=CCOC1=O)O2 (stereo not given in full)
inactive: DU-145 prostate 56.6% | K-562 leukemia 25% | MALME-3M melanoma 40.5% | MDA-MB-231 breast 36.4% | RXF 393 renal 18.3% | SF-268 CNS 45.5% | SF-295 CNS 35.4% | SF-539 CNS 58.2% | UACC-257 melanoma 43.3% | M14 melanoma 25.3%

CN(C)CCCNC(=O)c1cc(NC(=O)c2cc(NC(=O)c3ccc(/C=C/c4ccccc4)cc3)cn2C)cn1C
inactive: DU-145 prostate 57.1% | MALME-3M melanoma 35% | MDA-MB-231 breast 65.6% | RXF 393 renal 25% | SF-268 CNS 48.9% | SF-295 CNS 35.2% | SF-539 CNS 32.7% | UACC-257 melanoma 54.2% | M14 melanoma 48.1%
active: K-562 leukemia -41%

Nc1nc(-c2ccccc2)c(N=Nc2ccc(Cl)cc2[N+](=O)[O-])s1
inactive: DU-145 prostate 112% | K-562 leukemia 96.1% | MALME-3M melanoma 109% | MDA-MB-231 breast 95.5% | RXF 393 renal 106% | SF-268 CNS 87.7% | SF-295 CNS 101% | SF-539 CNS 86.5% | UACC-257 melanoma 103% | M14 melanoma 98.3%

COc1ccc(N2N=C(c3ccc4c(c3)OCO4)CC2c2cccc(NC(=O)CCCNS(=O)(=O)c3ccc(F)cc3)c2)cc1 (stereo not given)
inactive: DU-145 prostate 80.3% | K-562 leukemia 35.5% | MALME-3M melanoma 77.6% | MDA-MB-231 breast 50.2% | RXF 393 renal 66.9% | SF-268 CNS 52.8% | SF-295 CNS 49.2% | SF-539 CNS 74.9% | UACC-257 melanoma 75.7% | M14 melanoma 49.5%

COc1ccc(-c2nc3cc(C)ccc3n2CC(=O)N=Nc2c(O)[nH]c3ccccc23)cc1
inactive: SF-295 CNS 15.4%
active: DU-145 prostate 9.13% | K-562 leukemia 4.42% | MALME-3M melanoma -60% | MDA-MB-231 breast -54.2% | RXF 393 renal -29.7% | SF-268 CNS -5.5% | SF-539 CNS -90.2% | UACC-257 melanoma -7.27% | M14 melanoma -71.5%

Cc1ccc(C2=NN(c3nc(-c4cc5ccccc5oc4=O)cs3)C(c3ccc(C)cc3)C2)cc1 (stereo not given)
inactive: DU-145 prostate 113% | K-562 leukemia 101% | MALME-3M melanoma 91.6% | MDA-MB-231 breast 84.4% | RXF 393 renal 103% | SF-268 CNS 120% | SF-295 CNS 99.6% | SF-539 CNS 93.9% | UACC-257 melanoma 112% | M14 melanoma 106%

O=C(NN1C(=O)/C(=C/C=C/c2ccc([N+](=O)[O-])o2)SC1=S)c1ccccc1O
active: DU-145 prostate -100% | K-562 leukemia 7.19% | MALME-3M melanoma -95% | MDA-MB-231 breast -93.1% | RXF 393 renal -94.5% | SF-268 CNS -81.4% | SF-295 CNS -48.2% | SF-539 CNS -100% | UACC-257 melanoma -85% | M14 melanoma -81.3%

COc1ccc(C(=O)/C=C/c2ccc(OCc3ccc(F)cc3)c(OC)c2)cc1OC
inactive: MALME-3M melanoma 61.4% | MDA-MB-231 breast 11.1% | RXF 393 renal 18.7% | SF-268 CNS 24.3% | SF-295 CNS 15.6% | UACC-257 melanoma 33.6% | M14 melanoma 38.1%
active: DU-145 prostate 1.63% | K-562 leukemia 7.71% | SF-539 CNS -38.6%

CC12CC[C@@H]3[C@]4(C)COC(c5c(F)cccc5F)O[C@@H]4CC[C@@]3(C)[C@@H]1CC(C1=CCOC1=O)O2 (stereo not given in full)
inactive: DU-145 prostate 76.6% | K-562 leukemia 66.6% | MALME-3M melanoma 60.4% | MDA-MB-231 breast 36.5% | RXF 393 renal 83.8% | SF-268 CNS 70.3% | SF-295 CNS 69.1% | SF-539 CNS 33.8% | UACC-257 melanoma 64.6% | M14 melanoma 66.5%

COc1ccc(NC(=O)[C@@H](N)Cc2ccccc2)cc1C(=O)Nc1cccc(C2CC(=O)c3c(cc(OC)c(OC)c3OC)O2)c1 (stereo not given in full)
inactive: DU-145 prostate 58.1% | K-562 leukemia 17.5% | MALME-3M melanoma 66% | MDA-MB-231 breast 63% | RXF 393 renal 73.7% | SF-268 CNS 60.5% | SF-295 CNS 127% | SF-539 CNS 82.4% | UACC-257 melanoma 95.5% | M14 melanoma 65%

Cc1cc2c(cc1Cl)C(=O)/C(=C/c1ccc(F)cc1)O2
inactive: DU-145 prostate 118% | K-562 leukemia 77.6% | MALME-3M melanoma 100% | MDA-MB-231 breast 90.1% | RXF 393 renal 95.7% | SF-268 CNS 117% | SF-295 CNS 98.9% | SF-539 CNS 85.9% | UACC-257 melanoma 106% | M14 melanoma 96.8%

S=C(Nc1ccc(OCc2nc3ccccc3[nH]2)cc1)NC1CCCCC1
inactive: DU-145 prostate 98.4% | K-562 leukemia 108% | MALME-3M melanoma 67.6% | MDA-MB-231 breast 100% | RXF 393 renal 147% | SF-268 CNS 106% | SF-295 CNS 74.4% | SF-539 CNS 79.5% | UACC-257 melanoma 95.5% | M14 melanoma 105%

O=S(=O)(Nc1cccc(-n2cnc3cc(-c4ccc(O)cc4)ccc32)c1)C1CC1
active: K-562 leukemia 8.55% | RXF 393 renal 4.76% | SF-539 CNS -11.6%
inactive: DU-145 prostate 27.5% | MALME-3M melanoma 46.1% | MDA-MB-231 breast 42.4% | SF-268 CNS 31.9% | SF-295 CNS 11.9% | UACC-257 melanoma 68.4% | M14 melanoma 29.7%
